# Measured values taken from the supplement of paper PMC7380943.
# ± gives the standard deviation of the averaged measurements.
# Legend:
# [1] = tested on: CLZ3 (HCA2 human fibroblast dual HR-NHEJ reporter); assay: NHEJ repair efficiency (GFP+ cells) relative to control (log10 fold); higher = more non-homologous end joining; details: 5 µM; doxycycline 0.5 ug/mL
# [2] = tested on: CLZ3 (HCA2 human fibroblast dual HR-NHEJ reporter); assay: HR repair efficiency (tdTomato+ cells) relative to control (log10 fold); higher = more homologous recombination; details: 5 µM; doxycycline 0.5 ug/mL
# 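For HR repair efficiency (tdTomato+ cells) relative to control in this document: compound given one day before doxycycline, which switches on I-SceI endonuclease expression to create double-strand breaks within the integrated reporter.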
# 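For NHEJ repair efficiency (GFP+ cells) relative to control in this document: compound given one day ahead of doxycycline, which switches on I-SceI endonuclease to cut the chromosomally integrated reporter and create DSBs.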
Structure (SMILES),NHEJ repair efficiency (log10) [1],HR repair efficiency (log10) [2]
COc1ccc(-c2oc3cc(OC)c(OC)c(O)c3c(=O)c2OC)cc1O [Vitexicarpin],-0.0426,-0.203
COc1cc(C2Oc3ccc(C4Oc5cc(O)cc(O)c5C(=O)C4O)cc3OC2CO)ccc1O (configuration not stated) [Iso-Silybin],-0.138,-0.241
C=C(C)[C@H](CC=C(C)C)Cc1c(O)cc(OC)c2c1O[C@H](c1ccc(O)cc1O)CC2=O [Kurarinone],0.0108,0.0158
COc1ccc(-c2cc(=O)c3c(OC)c(OC)c(OC)c(OC)c3o2)cc1 [Tangeretin],-0.13,-0.0674
CC1(C)[C@@H](O)CC[C@]2(C)[C@H]3C(=O)C=C4[C@@H]5C[C@@](C)(C(=O)O)CC[C@]5(C)CC[C@@]4(C)[C@]3(C)CC[C@@H]12 [Glycyrrhetinic Acid],0.0065,0.158
C=C(CC[C@@H](C(=O)O)[C@H]1[C@H](O)C[C@@]2(C)C3=C(CC[C@]12C)[C@@]1(C)CC[C@H](OC(C)=O)C(C)(C)[C@@H]1CC3)C(C)C [Pachymic Acid],-0.118,0.0591
COc1c(O)cc2oc(-c3ccccc3)cc(=O)c2c1O [Oroxylin-A],-0.22,0.0535
O=C(O)c1cc(O)c2c(c1)C(=O)c1cccc(O)c1C2=O [Rhein],0.0809,-0.07
C[C@@H]1CC[C@@]2(OC1)O[C@H]1C[C@H]3[C@@H]4CC=C5C[C@@H](O)C[C@@H](O[C@@H]6O[C@H](C)[C@H](O)[C@H](O[C@@H]7OC[C@@H](O)[C@H](O)[C@H]7O)[C@H]6O[C@@H]6O[C@@H](C)[C@H](O)[C@@H](O)[C@H]6O)[C@]5(C)[C@H]4CC[C@]3(C)[C@H]1[C@@H]2C [Ophiopogonin D],-0.0762,-0.0693
CC(C)=CC[C@H](O)/C(C)=C/CO[C@@H]1O[C@H](CO)[C@@H](O)[C@H](O)[C@H]1O [Rosiridin],0.096,0.104
CC(C)=CCC[C@](C)(O[C@@H]1O[C@H](CO)[C@@H](O)[C@H](O)[C@H]1O)[C@H]1CC[C@]2(C)[C@@H]1[C@H](O)C[C@@H]1[C@@]3(C)CC[C@H](O)C(C)(C)[C@@H]3[C@@H](O[C@@H]3O[C@H](CO)[C@@H](O)[C@H](O)[C@H]3O)C[C@]12C [Ginsenoside Rg1],0.099,0.0737
C=C(C)[C@@H]1CC[C@]2(C)CC[C@]3(C)[C@H](CC[C@@H]4[C@@]5(C)CC[C@H](O)C(C)(C)[C@@H]5CC[C@]43C)[C@@H]12 [Lupeol],0.0011,0.06
COc1ccc(C2OCC3C(c4cc(OC)c(OC)c(OC)c4)OCC23)cc1OC (configuration not stated) [Magnolin],-0.0599,-0.00542
COc1c2c(cc3c1-c1c(cc4c(c1OC)OCO4)C[C@H](C)[C@H](C)C3)OCO2 [Schisandrin C],-0.137,0.0438
Cc1cc(O)c2c(c1)C(=O)c1cc(O)cc(O)c1C2=O [Emodin],-0.0237,0.049
COc1c2ccoc2c(OC[C@@H](O)C(C)(C)O)c2oc(=O)ccc12 [Byakangelicin],0.0236,-0.0476
"CC1(C)[C@H](OC(=O)c2ccccc2)CC[C@]2(C)C3=C([C@@H](O)C[C@@H]12)[C@@]1(C)CC[C@@]2(C)CC[C@@](C)(COC(=O)c4ccccc4)C[C@H]2[C@]1(C)CC3 [3,29-Dibenzoyl Rarounitriol]",-0.00463,0.103
O=c1cc(-c2ccc(O)cc2)oc2cc(O[C@@H]3O[C@H](CO)[C@@H](O)[C@H](O)[C@H]3O[C@@H]3OC[C@](O)(CO)[C@H]3O)cc(O)c12 [Apiin],0.142,0.321
CC(CCC(OC1OC(CO)C(O)C(O)C1OC1OC(CO)C(O)C(O)C1O)C(C)(C)O)C1CCC2(C)C3CC=C4C(CCC(OC5OC(COC6OC(CO)C(O)C(O)C6O)C(O)C(O)C5O)C4(C)C)C3(C)C(O)CC12C (configuration not stated) [Mogroside IV],0.0766,0.171
O=C1c2ccccc2C(=O)c2c1cc(O)c(CO)c2O [Lucidin],0.134,0.258
C=CC(C)(C)c1cc(/C=C/C(=O)c2ccc(O)cc2)c(OC)cc1O [Licochalcone A],-0.106,0.0473
O=c1ccc2ccc(O)c(O)c2o1 [Daphnetin],0.0636,0.146
C[C@@H]1[C@H]2[C@H](O[C@@H]3O[C@H](CO)[C@@H](O)[C@H](O)[C@H]3O)OC=C(C(=O)O)[C@H]2C[C@@H]1O [Loganic Acid],0.0621,0.135
CC(/C=C/C=C(\C)C(=O)O[C@@H]1O[C@H](CO[C@@H]2O[C@H](CO)[C@@H](O)[C@H](O)[C@H]2O)[C@@H](O)[C@H](O)[C@H]1O)=C\C=C\C=C(C)\C=C\C=C(/C)C(=O)O[C@@H]1O[C@H](CO[C@@H]2O[C@H](CO)[C@@H](O)[C@H](O)[C@H]2O)[C@@H](O)[C@H](O)[C@H]1O [Crocin I],0.0171,0.076
COc1cc2oc(=O)ccc2c(OC)c1O [Fraxinol],0.0138,0.0872
CO[C@]1(CC[C@H](C)CO[C@@H]2O[C@H](CO)[C@@H](O)[C@H](O)[C@H]2O)O[C@H]2C[C@H]3[C@@H]4CC[C@@H]5C[C@@H](O[C@@H]6O[C@H](CO)[C@H](O)[C@H](O)[C@H]6O[C@@H]6O[C@H](CO)[C@@H](O)[C@H](O)[C@H]6O)CC[C@]5(C)[C@H]4CC[C@]3(C)[C@H]2[C@@H]1C [Anemarsaponin E],0.0103,-0.0664

Structure (SMILES),NHEJ repair efficiency (log10) [1],HR repair efficiency (log10) [2]
O=Cc1ccc(O[C@@H]2O[C@H](CO)[C@@H](O)[C@@H](O)[C@H]2O)cc1 [Helicide],0.119 ± 0.097,0.0668 ± 0.075
C=C1C[C@@]23CC[C@H]4[C@@](C)(CCC[C@@]4(C)C(=O)O[C@@H]4O[C@H](CO)[C@@H](O)[C@H](O)[C@H]4O)[C@@H]2CC[C@]1(O[C@@H]1O[C@H](CO)[C@@H](O)[C@H](O)[C@H]1O)C3 [Rubusoside],0.0726,0.0779
CC1=C2C(=O)O[C@@H](c3ccoc3)[C@]2(C)CCC1 [Fraxinellone],0.105,0.113
COc1ccc(-c2cc(=O)c3c(O)cc(O[C@@H]4O[C@H](CO[C@@H]5O[C@@H](C)[C@H](O)[C@@H](O)[C@H]5O)[C@@H](O)[C@H](O)[C@H]4O)cc3o2)cc1O [Diosmin],-0.157,-0.0408
O=C(/C=C/c1ccc(O)c(O)c1)O[C@@H]1[C@H](O)C[C@@](O)(C(=O)O)C[C@H]1OC(=O)/C=C/c1ccc(O)c(O)c1 [Isochlorogenic acid B],0.142,0.105
COc1cc2ccc(=O)oc2c(OC)c1O [Isofraxidin],-0.0516,-0.153
CCOC(=O)c1c(C(=O)OCC)c(O)c2ccccc2c1O [Rubidate],0.0573,0.128
O=C(OCC1=C[C@@H](O)[C@@H]2C=CO[C@@H](O[C@@H]3O[C@H](CO)[C@@H](O)[C@H](O)[C@H]3O)[C@H]12)c1ccc(O)cc1 [Agnuside],-0.062,0.106
CC(C)=CC(O)C/C(C)=C/COc1c2ccoc2cc2oc(=O)ccc12 (configuration not stated) [Notopterol],0.0643,0.151
COc1cc(/C=C/c2ccc(O)cc2)cc(OC)c1 [Pterostilbene],0.127,0.242
CC1(C)CC[C@]2(C(=O)O[C@@H]3O[C@H](CO[C@@H]4O[C@H](CO)[C@@H](O)[C@H](O)[C@H]4O)[C@@H](O)[C@H](O)[C@H]3O)CC[C@]3(C)C(=CC[C@@H]4[C@@]5(C)CC[C@H](O[C@@H]6OC[C@H](O)[C@H](O)[C@H]6O)[C@@](C)(CO)[C@@H]5CC[C@]43C)[C@@H]2C1 [Akebiasaponin D],0.328,-0.29
Oc1cc(O)c2c(c1)OC(c1ccc(O)c(O)c1)C(OC1(c3ccc(O)c(O)c3)Oc3cc(O)cc(O)c3C(O)C1O)C2 (configuration not stated) [Procyanidins],0.0386,0.123
O=c1c(-c2ccc(O)cc2)coc2c([C@@H]3O[C@H](CO)[C@@H](O)[C@H](O)[C@H]3O)c(O)ccc12 [Puerarin],0.0163,0.038
O=C1CCC[C@@H]2[C@H]3CCC[N+]4([O-])CCC[C@@H](CN12)[C@@H]34 (some centres not stated) [Oxymatrine],0.0707,-0.0643
C[C@H]1[C@H](C)CC[C@]2(C(=O)O)CC[C@]3(C)C(=CC[C@@H]4[C@@]5(C)CC[C@H](O)C(C)(C)[C@@H]5CC[C@]43C)[C@H]12 [Ursolic Acid],0.324,-0.12
O=c1c2ccccc2nc2n1CCc1c-2[nH]c2ccccc12 [Rutecarpine],-0.038,-0.0255
CO[C@H]1O[C@@H]2O[C@@]3(C)CC[C@H]4[C@H](C)CC[C@@H]([C@H]1C)[C@@]24OO3 [Artemether],0.125,0.186
O=c1c(-c2ccc(O[C@@H]3O[C@H](CO)[C@@H](O)[C@H](O)[C@H]3O)cc2)coc2cc(O)cc(O)c12 [Sophoricoside],0.185,0.0013
Cc1cc(=O)c2c(O)c3c(cc2o1)OC(C)(C)[C@@H](O[C@@H]1O[C@H](CO)[C@@H](O)[C@H](O)[C@H]1O)C3 [Sec-O-Glucosylhamaudol],-0.132,-0.0801
CC(C)[C@@H](C)/C=C/[C@@H](C)[C@H]1CC[C@H]2C3=CC=C4C[C@@H](O)CC[C@]4(C)[C@H]3CC[C@]12C [Ergosterol],0.00511,0.141
COc1cc(CNC(=O)CCCCCCC(C)C)ccc1O [Dihydrocapsaicin],-0.263,-0.256
COc1ccc(C(C)=O)c(O)c1 [Paeonol],0.076,0.17
C=C(C)[C@@H]1CC[C@]2(C)[C@H](CC=C3[C@@H]4[C@@H](C)[C@H](C)CC[C@]4(C)CC[C@]32C)[C@@]1(C)CCC(=O)O [Roburic acid],0.15,0.128
C=CCc1ccc(OC)c(OC)c1 [Methyleugenol],0.14,0.161
COc1cc(O)c2c(=O)c(-c3ccc(O)cc3)coc2c1 [Prunusetin],-0.0809,-0.16
